# Screening data from PubChem BioAssay.
# MITF TRPM1 HTS = MITF TRPM1 promoter activation in melanoma cells; activation, % at 12.5 µM; SK-MEL-5 TRPM1-promoter luciferase, 24 h; % of positive control, neutral wells = 0; actives 0.75% (n = 300,000);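 active = mean activation of at least 80% with every replicate also reaching 80%; inconclusive = mean reaches 80% but some replicate falls short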
# MLL AF4-AF9 inh = MLL-AF4/AF9 protein interaction inhibition | P42568 | AlphaScreen, biotin-AF4 peptide binding to FLAG-AF9 | inhibition, % at 10 µM | actives 0.47% (n = 350,000);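 active = every replicate reaching a set inhibition limit, whatever the replicate mean, cut at about 25% in these data; inconclusive = mean inhibition reaches that limit but some replicates miss it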
# Target sequence (P42568 whole entry, looked up): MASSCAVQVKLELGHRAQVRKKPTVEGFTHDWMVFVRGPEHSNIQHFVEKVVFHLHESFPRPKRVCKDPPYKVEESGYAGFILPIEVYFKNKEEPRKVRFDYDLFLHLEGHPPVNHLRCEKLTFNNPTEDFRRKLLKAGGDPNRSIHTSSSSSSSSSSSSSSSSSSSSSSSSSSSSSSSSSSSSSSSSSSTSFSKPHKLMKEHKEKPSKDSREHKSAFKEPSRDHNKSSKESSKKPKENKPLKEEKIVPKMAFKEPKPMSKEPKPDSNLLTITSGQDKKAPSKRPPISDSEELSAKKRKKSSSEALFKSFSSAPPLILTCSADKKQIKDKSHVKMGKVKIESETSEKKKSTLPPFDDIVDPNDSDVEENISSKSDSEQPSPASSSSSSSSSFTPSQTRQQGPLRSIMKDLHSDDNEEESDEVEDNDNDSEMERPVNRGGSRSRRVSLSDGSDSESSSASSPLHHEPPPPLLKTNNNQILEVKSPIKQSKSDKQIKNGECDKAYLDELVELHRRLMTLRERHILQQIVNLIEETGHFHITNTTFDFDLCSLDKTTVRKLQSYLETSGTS
# FGF22 binding = FGF22 (human) thermal shift binding. Q9HCT0. recombinant FGF22 thermal shift, SYPRO orange fluorescence; percent of sucrose octasulfate shift, DMSO zero. activity (Tm shift, normalised), % at 9.99 µM. actives 1.5% (n = 340,000). AID 651658;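 active = mean Tm shift, scaled 0 neutral to 100 positive control, at about 1.3% or above, every replicate too, limit read from the data; inconclusive = no clear call, values can overlap the other calls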
# Wnt bcat act = activates Wnt/beta-catenin signaling in a reporter cell assay | activator, plate reader | activation, % at 9.35 µM | actives 1.2% (n = 300,000) | AID 743398; in the data active = activation above about 30%, passing the limit was not always enough; inconclusive = no clear call, values can overlap the other calls
# esBAF inh = SWI/SNF esBAF complex inhibition; actives 2% (n = 350,000); AID 602393; reporter increase, % at 12.5 µM; mouse ES cells, Bmi1-luciferase knock-in reporter, 24 h; 100% = twice the neutral-well signal; in the data active = activation above about 40%; inconclusive = no clear call, values can overlap the other calls;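 also: a rise in the Bmi1 reporter signal indicates esBAF inhibition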
# SMARCA2 act = SMARCA2 function activation, primary screen. actives 1% (n = 370,000). MG213 cells, MMTV-luciferase reporter, dexamethasone, overnight. activation, % at 9.1 µM. AID 652017; in the data active = activation above about 7.8%
# Hits are given with their value; - = inactive; ? = inconclusive; . = no result shown. Shown are actives, neighbours in structure and some others; about 4.3% of the full set was active somewhere.
SMILES,MITF TRPM1 HTS,MLL AF4-AF9 inh,FGF22 binding,Wnt bcat act,esBAF inh,SMARCA2 act
CO/N=C/C(C#N)=C/c1ccc(OC)cc1,-,-,44,-,88,-
CCCN1[C@H](C(=O)OC)[C@@H](CO)[C@@H]2Cn3c(ccc(C4=CCCCC4)c3=O)[C@@H]21,.,-,-,.,-,.
COc1ccc(/C=N/NC(=O)c2c(C)nnn2-c2nonc2N)cc1OC,-,-,43.3,-,.,-
Cc1ccc(C(=O)Nc2ccc(N3CCOCC3)cc2)cc1,-,.,.,.,56,-
c1ccc(CSc2nnc(-c3cccnc3)o2)cc1,-,.,.,-,42,-
C[C@@H]1CN([C@H](C)CO)C(=O)c2cc(NC(=O)Cn3cnnn3)ccc2O[C@@H]1CN(C)Cc1ccc(Oc2ccccc2)cc1,.,-,-,.,-,.
NC(=O)Nc1ccc(C(=O)OCC(=O)c2c[nH]c3ccccc23)cc1,-,-,44.0,-,-,-
CC(OC(=O)c1oc2ccccc2c1COc1ccccc1)C(=O)NC(N)=O (stereo unspecified),-,-,43.2,-,.,-
Cc1noc(C)c1S(=O)(=O)Nc1ccc2c(c1)C(=O)N([C@@H](C)CO)C[C@@H](C)[C@H](CN(C)C(=O)Nc1ccc(F)cc1)O2,.,.,.,.,-,.
CCOCCCNc1nc2ccccc2[nH]1,-,.,.,.,-,-
CC1(C)CC(Cc2ccc(Cl)nc2)N(C(=O)OC(C)(C)C)C1 (stereo unspecified),.,-,44,-,-,-
CCOC(=O)[C@]12CCCC3=C1N(CCC3)C(=O)[C@@H](CC(=O)NCc1ccccc1)C2,.,.,.,.,.,-
CCCCc1nc2cc(C(=O)N3CCCCC3CC(=O)OCC)ccc2o1 (stereo unspecified),-,-,-,-,56,-
Cc1ccc(Cc2nc(-c3cccnc3)no2)cc1,-,-,-,-,-,-
CC(=O)NC[C@H]1[C@@H](c2ccc(-c3cccnc3)cc2)[C@H](CO)N1C(=O)C1CC1,.,-,-,.,-,.
CC(C)(C)c1csc(NC(=O)Cc2ccc(S(=O)(=O)N3CCOCC3)s2)n1,-,-,-,-,42.6,-
O=C(NCC1COc2ccccc2O1)c1cccs1 (stereo unspecified),-,-,-,-,-,-
CC(C)NC1(C#N)CCN(Cc2ccccc2)CC1,-,-,43.3,-,-,-
CCOC(=O)[C@@H]1[C@H]2COc3cc(OC)ccc3[C@@H]2N2C(=O)N(c3ccc(F)cc3)C(=O)[C@]12C,.,-,44,-,-,-
COc1cccc(OC)c1C(=O)NNC(=O)c1cccnc1,.,35,-,-,.,-
CC(=O)c1cccc(NC(=S)NC(=O)c2ccccc2Cl)c1,-,.,.,.,.,-
COc1cccc(-c2csc(NC(=O)Nc3ccccc3)n2)c1,-,-,-,-,-,-
CC(=O)N(Cc1ccccc1)Cc1nc2sc(C)c(C)c2c(=O)[nH]1,-,-,43.6,-,-,-
CCc1cc2c(=O)c(-c3cscn3)coc2cc1O,-,.,.,-,90,-
COc1ccc(S(=O)(=O)Nc2ccc3c(c2)C(=O)N([C@@H](C)CO)C[C@H](C)[C@H](CN(C)C(=O)NC2CCCCC2)O3)cc1,.,-,-,.,-,.
SMILES,MITF TRPM1 HTS,MLL AF4-AF9 inh,FGF22 binding,Wnt bcat act,esBAF inh,SMARCA2 act
Cc1nc(C2COc3ccccc3O2)sc1C(=O)O (stereo unspecified),-,-,-,-,45.0,-
Nn1c(SCc2ccc(F)cc2)nnc1-c1ccccn1,.,-,-,-,.,-
CNC(=O)C[C@H]1CC[C@@H]2[C@H](COC[C@H](O)CN2C(=O)Nc2cccc(OC)c2)O1,.,-,-,.,-,.
CCOc1ccc2c(c1)[N+](C)(C)C(C)(C)C=C2C,-,-,.,-,.,-
CCCC#Cc1ccc2c(c1)O[C@H](CN(C)C(C)=O)[C@@H](C)CN([C@H](C)CO)S2(=O)=O,.,-,-,.,-,.
C[C@H](CO)N1C[C@H](C)[C@@H](CN(C)Cc2ccc(C(=O)O)cc2)Oc2ccc(NC(=O)CCN3CCOCC3)cc2CC1=O,.,.,-,.,-,.
CN(C)N1C(N)=C(C#N)C(c2ccc3c(c2)OCO3)C2=C1CCCC2=O (stereo unspecified),-,26,-,-,-,-
Cc1ccc(NC(=O)CCC(=O)c2cccs2)c(Br)c1,86,-,-,-,.,-
